Source: PubChem BioAssay AID1671190 (National Center for Advancing Translational Sciences (NCATS), 2021)
The whole screen tested about 580,000 compounds, of which about 6,100 (1.1%) were called active. Roughly 15% stayed inconclusive and do not appear here. Calls come from the whole dose curve; as a rule, active = well fitted inhibition curve with a large enough effect; inconclusive = small, poorly fitted or top-dose-only effect, or another doubt; inactive = no such curve, though single readings can be large or run the other way. Many of the other results were omitted from the sample, so actives are more common in it than they were.

Biological target: Polyunsaturated fatty acid lipoxygenase ALOX12 (Homo sapiens) (UniProt P18054)
Assay: Primary qHTS assay for inhibitors of human arachidonate 12S-lipoxygenase (ALOX12): Round 2
Settings: purified 12hLO, xylenol orange hydroperoxide absorbance; series mostly up to 108 µM
In short: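 Purified human 12hLO (150 nM final) in 25 mM Hepes, 0.01% Triton X-100, pH 7.0 was preincubated 15 min at room temperature with compound. Then 40 uM arachidonic acid was added, 30 min. Hydroperoxide was read by Fe-XO absorbance ratio 573/405 nm.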
% is set by controls: 0 for no effect and ±100 for the full control effect; potency is the fitted concentration of half-maximal effect.

Chain of Polyunsaturated fatty acid lipoxygenase ALOX12 (Homo sapiens) (P18054 whole entry, looked up): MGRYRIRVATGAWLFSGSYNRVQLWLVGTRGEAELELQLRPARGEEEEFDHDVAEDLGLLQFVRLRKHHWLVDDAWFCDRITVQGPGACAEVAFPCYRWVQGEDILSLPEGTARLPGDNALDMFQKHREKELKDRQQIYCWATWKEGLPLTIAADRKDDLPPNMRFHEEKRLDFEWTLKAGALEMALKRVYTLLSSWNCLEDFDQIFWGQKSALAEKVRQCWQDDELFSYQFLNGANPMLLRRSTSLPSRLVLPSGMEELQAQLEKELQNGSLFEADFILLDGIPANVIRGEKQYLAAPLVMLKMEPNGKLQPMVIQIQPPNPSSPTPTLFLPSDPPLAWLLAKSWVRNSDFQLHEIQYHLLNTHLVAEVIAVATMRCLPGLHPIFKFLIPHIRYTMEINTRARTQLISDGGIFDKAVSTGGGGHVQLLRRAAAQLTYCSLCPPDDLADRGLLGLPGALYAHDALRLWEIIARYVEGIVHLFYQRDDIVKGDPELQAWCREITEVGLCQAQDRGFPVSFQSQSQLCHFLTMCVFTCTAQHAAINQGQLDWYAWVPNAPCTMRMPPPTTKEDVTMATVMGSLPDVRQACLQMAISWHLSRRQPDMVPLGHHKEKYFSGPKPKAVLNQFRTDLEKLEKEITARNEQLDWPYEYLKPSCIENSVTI

Potency, inactive:
O=C(Nc1ccnc(Cl)c1)C1CC2CCC1C2 (configuration not stated)
Cc1cc(CN2CCN(Cc3nc(C(C)(C)C)no3)CC2)no1
Cc1cnc(CNc2nc(-c3cccnc3)nc3ccccc23)cn1
CCOc1ccccc1NC(=O)N1CCN(Cc2nc(-c3ccc(C(=O)NC)cc3)oc2C)CC1
O=C(NCCn1c(-c2ccccc2)nc2ccccc21)NCc1ccccc1
Cc1sc2ncnc(Sc3nnc(-c4ccccc4F)n3C)c2c1C
CCN1CCN(c2cc3nc(C)n(Cc4ccccc4)c(=O)c3cc2NC(=O)c2ccccc2F)CC1
COc1cc(CN2C[C@@H](CO)[C@H](c3nc(C)no3)C2)ccc1F
CCOC(=O)NC(CNC(=O)c1ccccc1OC)CC(C)C (configuration not stated)
O=C(Nc1ccc2c(c1)OCCO2)c1nn(-c2ccccc2)c(=O)c2ccccc12
CCc1ccc(-c2nc(SCc3ncc(-c4ccccc4)o3)n[nH]2)cc1
CC(c1ccc(S(N)(=O)=O)cc1)N(C)C(=O)CCc1ncc(-c2ccc(Cl)cc2)o1 (configuration not stated)
COc1cc(C2C(C(=O)c3ccco3)=C(O)C(=O)N2c2cc(C)on2)ccc1OCc1ccccc1 (configuration not stated)
COc1ccc(CC(=O)N[C@@H](CCSC)c2nc3ccccc3[nH]2)cc1
COC(=O)c1cc(C)nc2c1c(=O)n(Cc1cccc(Cl)c1)c(=O)n2-c1ccccc1
Cc1ccccc1-c1cc(C(=O)NCCN2CCNC2=O)c2c(c1)N(C)CCO2
N#Cc1cccc(NC(=O)CSc2nnc(Cc3ccccc3)o2)c1
Cc1cc2nc(-c3ccccc3)c(-c3ccccc3)nc2cc1C
Cc1ccc(-c2c3c(=O)n(C)c(=O)n(C)c3cn2-n2cnnc2)cc1
COc1cccc(Oc2coc3cc(OC)ccc3c2=O)c1
Cc1ccc(-c2noc([C@@H]3Cc4nc[nH]c4CN3C(=O)Nc3ccccc3)n2)cc1
CN(CC(=O)Nc1ccc2c(c1)OC1(CCCCC1)O2)Cc1cccs1
CCC(CC)C(=O)Nc1ccc(S(=O)(=O)Nc2nccs2)cc1
COc1ccc(C(=O)COC(=O)c2ccc3c(c2)OCCO3)cc1
O=C(NCCc1ccc(Cl)cc1)C1CCCN1C(=O)NCc1ccccc1 (configuration not stated)
Cc1ccc(-n2nnc(C(=O)NCC(C)C)c2C)cc1Cl
CCOC(=O)c1c(NC(C)=O)sc2c(OCC(=O)Nc3ccccc3C)c(C)ccc12
CC(Sc1ccc2c(c1)OCCCO2)C(=O)O (configuration not stated)
CCc1ccc(-c2nc(-c3nc(-c4cccs4)cs3)sc2C)cc1
CCC(C(=O)Nc1c(C)cccc1C)n1c(-c2cc(C)cs2)nc2ccccc21 (configuration not stated)
COC(=O)C1=C(C)N(Cc2ccccc2C(F)(F)F)C(=NCc2ccc(OC)cc2)NC1c1cccc(C(F)(F)F)c1 (configuration not stated)
CCOC(=O)c1cc(NCc2c(Cl)cccc2Cl)ccc1N1CCOCC1
CN1CCN(c2ccc3nnc(C4CCC4)n3n2)CC1
Cc1cc(O)c(NC(=O)c2ccc(C)c([N+](=O)[O-])c2)cc1C
Cc1cc(Cl)ccc1NC(=S)NCCCN1CCCC1=O
COc1ccc(CCNc2ncnc3c2nnn3Cc2ccccc2)cc1
N#Cc1cccc(NC(=O)O[C@@H]2CO[C@H]3[C@@H]2OC[C@@H]3Nc2nccc(-c3ccccc3)n2)c1
COc1ccc(C(=O)CSc2n[nH]c(N)n2)cc1
COc1cc(OC)cc(C(=O)OCC(=O)Nc2c(C)cccc2C(C)C)c1
O=C(CN1CCN(C/C=C/c2ccccc2)CC1)Nc1ccc(F)cc1F
CCn1cc(CN2CCC(N3CC(OCC4CC4)C34CCCCC4)CC2)cn1 (configuration not stated)
Cc1cc(C(C)(C)C)ccc1OC(=O)c1ccc(C#N)cc1
CCc1cccc(NC(=O)Nc2cn(CC(C)C)c(=O)c3ccccc23)c1
CC1CCCCN1C(=O)Cn1c(=O)oc2cc(S(=O)(=O)N3CCCCC3)ccc21 (configuration not stated)
O=C(OCCN1C(=O)c2ccccc2C1=O)Oc1ccccc1
Cc1ccc(Nc2nnc(SCC(=O)c3ccc(Cl)s3)s2)cc1C
O=C(COc1ccc(F)cc1)Nc1ccc2oc(-c3ccc(F)cc3)nc2c1
C=CCNC(=S)N(CC)CC
COc1ccc(Oc2ccc(NC(=O)Cn3ncc4ccc(OC)c(OC)c4c3=O)cc2)cc1
O=C(NCC1(COc2ccc(C(F)(F)F)cn2)C[C@@H](O)[C@@H](O)C1)c1ccc(F)cc1 (some centres not stated)
CCOC(=O)C1Cn2c(nc3c(c2=O)C(C)(CC)Cc2ccccc2-3)S1 (configuration not stated)
O=C(CN(Cc1ccc(Br)cc1)S(=O)(=O)c1ccccc1)NCc1ccncc1
CCOC(=O)c1c(NC(=O)C2(C)Cc3ccccc3C(=O)O2)sc2c1CCCC2 (configuration not stated)
COc1ccc(C(=O)NCc2nnc3cc(-c4nc(C)no4)ccn23)cc1
Cc1ccc([S+](=O)([O-])N2CCC3(CC2)CC(=O)N(c2ccccc2)c2ccccc2O3)cc1
CCc1nc2nc3c(cn2n1)C(=O)CC(c1ccc(Cl)cc1)C3 (configuration not stated)
CC(CNC(=O)c1cc2ccccc2s1)N1CCCC1 (configuration not stated)
COCCN1CCCC(c2[nH]ccc2C(=O)NCCc2c[nH]c3ccccc23)C1 (configuration not stated)
O=C(NC(=O)c1ccccc1N1CCCCC1)Nc1ccc(Br)cc1
Cc1[nH]c2ccccc2c1C(=O)C(C)Sc1nnc(C2CC2)o1 (configuration not stated)
CC(C)C(=O)N(Cc1ccc2cc[nH]c2c1)C1CC1
O=[N+]([O-])c1ccc(Oc2ccc3ccncc3c2)cc1C(F)(F)F
CCC(CC)C(=O)Nc1sc(Nc2ccc(C)cc2)nc1C(N)=O
O=C(COC(=O)c1cccc(NS(=O)(=O)c2ccccc2)c1)NCc1cccs1
Cn1cc(C(=O)N2CCC(C(N)=O)CC2)c2ccccc21
COc1cc(/C=C/c2ccc(/C=C/c3cc(OC)c(OC)c(OC)c3)cc2)cc(OC)c1OC
CCCCN(C)C(=O)CCNC(=O)Cn1cnc2sc3c(c2c1=O)CCCC3
O=C(Cc1csc(-c2ccccc2Cl)n1)Nc1nccs1
O=C(CCc1ncc(-c2ccccc2)o1)Nc1nc2ccccc2s1
CC(=O)N1CCN(C(C(=O)O)c2cn(CCC(=O)O)c3cc(Br)ccc23)CC1 (configuration not stated)
CC(Sc1nc2cc(S(=O)(=O)N3CCCCC3)ccc2o1)C(=O)N1CCc2ccccc21 (configuration not stated)
CCCn1c(-n2nc(C)cc2C)nc2c1c(=O)n(CCN1CCCCC1)c(=O)n2C
Cc1c(Cl)cccc1NC(=O)COC(=O)c1nn(C)c(=O)c2ccccc12
N#Cc1cccc(NC(=S)NCCc2ccccc2)c1
O=C1C(=O)N(CCCN2CCOCC2)C(c2ccc([N+](=O)[O-])cc2)/C1=C(\O)c1ccc2c(c1)OCCO2 (configuration not stated)
N#CC(C#N)=Cc1ccc(-c2cccc(C(=O)O)c2)o1
CC(C)Cn1cncc1CNC(=O)c1ccc2nc(-c3ccc(F)cc3)cn2c1
O=c1[nH]c(CCl)nc2cc(-c3ccc(Cl)cc3)sc12
O=c1cc(-c2ccccc2)n2c(SCc3ccccc3)nnc2[nH]1
Cc1nnc(SCc2cc(=O)[nH]c(N3CCN(Cc4ccccc4)CC3)n2)s1
COc1ccc(C2=C(C)C(=NC(C)C34CC5CC(CC(C5)C3)C4)NS2(=O)=O)cc1 (configuration not stated)
Cc1ccc(NC(=O)CCc2nc(C(C)(C)C)no2)nc1
Cc1ccc(-c2cc(N3CCCN(C(=O)COc4ccccc4)CC3)n[nH]2)cc1C

Potency, active:
CC(C(=O)NC1CCS(=O)(=O)C1)N1C(=O)/C(=C/c2ccc(Cl)cc2)SC1=S (configuration not stated) 35.5 µM
CCN1CCC2(CC1)N=C(c1ccc(F)cc1)C(=S)N2C(=O)c1ccc(C)cc1 50.1 µM
OC(CNCCc1ccc(Cl)cc1Cl)COc1ccccc1 (configuration not stated) 12.6 µM
CC(=O)Oc1cccc(N2C(=O)CC(Nc3ccc(N4CCOCC4)cc3)C2=O)c1 (configuration not stated) 35.5 µM
CC(=O)c1c(N2CCN(c3ccc(F)cc3)CC2)nc(=S)n(-c2ccccc2)c1C 44.7 µM
COC(=O)Cc1cc(=O)n(-c2nc3ccccc3s2)[nH]1 6.31 µM
C/C(=N\NC(=S)NCc1ccccc1)c1ccc(Cl)cc1 31.6 µM
CSc1nnc(-c2ccncc2)n1CCCN1CCCC1=O 15.8 µM
CC(=O)C1=C(O)C(=O)N(c2ccc(Br)cc2)C1c1ccc([N+](=O)[O-])cc1 (configuration not stated) 31.6 µM
O=C(NS(=O)(=O)c1cccs1)[C@H]1O[C@@H](n2ccc(=O)[nH]c2=O)[C@H](O)[C@@H]1O 31.6 µM
CCN1/C(=C\c2ccc3ccccc3[n+]2CC)Sc2cc(C)ccc21 35.5 µM
C/C(=N\NC(N)=S)c1cc(C(C)(C)C)cc2c1CCC2(C)C 31.6 µM
Cc1nn2c(c1-c1ccnn1C(C)C)N(CC1CCOCC1)CCC2 12.6 µM
CCCCCCSc1ccc([C@@H]2[C@@H]3C(=O)N(CC)C(=O)[C@@H]3[C@]3(C(=O)OC)CCCCN23)cc1OC 17.8 µM
C=CCNc1nc(Nc2ccc(Cl)cc2)nc(OC)n1 39.8 µM
O=C1[C@@H]2C[C@@H](CN2Cc2ccc3ccccc3n2)Oc2ccccc2N1Cc1ccccc1 8.91 µM
FC(F)(F)c1ccccc1-c1cc(NCc2ccccc2)ncn1 15.8 µM
O=C(/C=C/c1ccco1)NC1CCC(c2ccccc2)CC1 (configuration not stated) 7.94 µM

Activity change, negative = inhibition, inactive:
C[C@@H](NC(=O)COc1ccccc1)c1c(-c2ccc(F)cc2)noc1C(=O)O 10.6% [at 176 µM]
